Assay outcomes deposited in PubChem by Broad Institute.
aSyn 5UTR act: Activators via SNCA 5'UTR binding, MLPCN; activity score, % (tested at 7.5 µM), hits read low; AID 1814; 7.1% of 300,000 active; alpha-synuclein 5'UTR reporter, activators screen; in the data active means activity score below about -60%
Hits are given with their value; n = inactive. A selection follows.

SMILES	aSyn 5UTR act
CCOC(=O)C(CC)(CC)C(=O)/C=C/c1ccc(Br)cc1	-92
CCCC(=O)Nc1ccc(-c2csc(-c3cccnc3)n2)cc1	-114
CCN(CC)CC(=O)Nc1ccc(C)cc1Br	-77
O=C(O)c1ccc(COc2ccc(CO)cc2Cl)cc1	-92
Cc1occc1C(=O)Nc1cccc(C(=O)O)c1	-85
COc1ccc(-c2ccc(C(=O)C3CC3)cc2)cc1	-107
Cc1csc2ncnc(N3CCN(C(=S)Nc4ccc(C(F)(F)F)cc4)CC3)c12	n
CCS(=O)(=O)NCCc1csc(-c2ccccc2)n1	-63
O=C(c1cc2c(s1)-c1ccccc1OC2)N1CCCC1	-105
COc1ccccc1NC(=O)c1c(O)c2ccccc2[nH]c1=O	-76.3
COc1ccc(NC(=S)N/N=C/c2ccc(F)cc2)cc1OC	-73
N/C(=N\OC(=O)c1ccccc1[N+](=O)[O-])c1cccnc1	-97
O=C(N/N=C/c1ccc(O)cc1)Nc1cccc2nsnc12	-73
COc1ccc(/C=C2\SC(=N)N(c3nccs3)C2=O)cc1OC	n
CC(C)c1c(C(=O)N/N=C/c2ccc(OCc3ccc(F)cc3)cc2)nnn1-c1nonc1N	-72
COc1ccccc1C(=O)N/N=C/c1ccc(Cl)s1	-179.0
CCOc1ccc(N(C(=O)c2ccccc2Cl)C2=NC(C)(C)CS2)cc1	-79
Cc1sc(NC(=O)c2ccco2)nc1-c1ccccc1	-95
COC(=O)c1ccccc1NC(=O)CC(=O)Nc1ccccc1C(=O)OC	-63.5
COc1cccc(-c2csc(NC(=O)C3CC3)n2)c1	-161.4
COc1ccccc1/C=C\C=N\NC(=O)c1ccco1	-98
COc1ccc(NC(=O)c2ccccn2)cc1	n
C(=N\Nc1nc2ccccc2[nH]1)/c1cccc2cccnc12	n
Cc1ccc(/C=N/Nc2ccc(Cl)c(C(=O)O)c2)s1	-153.3
CCCCCCCCC[n+]1cccc2c3ccccc3ccc21	n
SMILES	aSyn 5UTR act
CC(C)Cc1ccc(C(C)C(N)=NCCc2ccccc2)cc1 (configuration not stated)	-74.8
CCOC(=O)CSC1=C(C#N)C(c2ccc(C)o2)CC(=O)N1 (configuration not stated)	n
CCN1CCN(S(=O)(=O)c2ccc(Cl)c(C(=O)NCCc3ccccc3)c2)CC1	-69
Cc1ccc(C(=O)NC(=S)Nc2cc(-c3nc4ccccc4s3)ccc2C)cc1	-95
COCCCNc1oc(/C=C/c2ccccc2)nc1C#N	-114
CC(=O)Oc1ccc(Cl)cc1/C=C/c1cc(OC(C)=O)c2ccccc2n1	-137.7
Cc1cc(C(=O)CSc2ccc(Cl)cc2)cc(C)c1OC(=S)N(C)C	-178.8
COc1ccc2cc(C(N)=O)c(=Nc3ccc(C)cc3)oc2c1	-62
Cc1[nH]c2ccccc2c1/C=C/C(=O)c1ccccc1	-63.9
O=c1c2ccccc2c(C=Nc2cccc(O)c2)c(O)n1-c1ccc2c(c1)OCO2	-150.7
Cc1ccc(C(=O)Oc2ccc(/C=C3\C(=N)N4N=C(N5CCOCC5)SC4=NC3=O)cc2)cc1	-62
COc1cccc(C2c3c(oc4ccccc4c3=O)C(=O)N2Cc2ccco2)c1 (configuration not stated)	-99
Cc1ccc(NC(=O)CS(=O)c2ccccc2N)c(C)c1 (configuration not stated)	-95.9
O=C(Nc1ccc(-c2noc(CCc3ccccc3)n2)cc1)c1ccco1	-115
O=C(Nc1cnc2ccccc2c1)N1CCOCC1	-109
COc1ccc(C(=O)Nc2ccccc2C(=O)Nc2ccncc2)cc1	-105
COCCCNC(=O)Nc1ccc(Br)cc1Cl	-72.2
NNC(=O)c1ccc(COc2ccc3ccccc3c2)cc1	-76
COc1ccccc1OC(=O)Nc1ccc(Cl)cc1	-83
CCNC(=O)CCCOc1ccc(Cl)cc1Cl	-82
COc1cccc(NC(=O)C(=O)NCc2ccncc2)c1	-100
Cc1[nH]nc(Nc2ccc(Br)cc2)c1[N+](=O)[O-]	-164
CCC(=O)Nc1cccc(NC(=S)NC(=O)c2cccc(C)c2)c1	-171.8
CCN(CC)S(=O)(=O)c1cccc(C(=O)N/N=C(\C)c2ccc(O)cc2O)c1	n
c1ccc2cc(OCc3nc4ccccc4[nH]3)ccc2c1	-167
SMILES	aSyn 5UTR act
Cn1c(=O)c(C(=O)NCc2ccccc2Cl)c(O)c2ccccc21	-78
CCOC(=O)c1c(CSc2ccc(CC)cc2)oc2ccc(O)c(CN(C)C)c12	n
O=C(CCCc1c[nH]c2ccccc12)N1CCCCCC1	-72.7
Cn1c(SCc2ccc3c(c2)OCO3)nnc1-c1ccccc1	-80
Cc1cc(NC(=O)c2ccc3c(c2)OCCO3)no1	n
COc1cc(NC(=S)N2CCOCC2)c(OC)cc1Cl	-211
Cc1c(C(=O)/C=C/c2cccs2)oc2ccc(F)cc12	-202
COc1ccc(/C(N)=N/OC(=O)C2CCCCC2)cc1	-131
COc1cc(C2NC(=S)NC(O)(C(F)(F)F)C2C(=O)c2cccs2)cc(OC)c1O (configuration not stated)	-95
O=C(O)c1ccc(-c2noc(-c3ccccc3Cl)n2)cc1	-97.4
Cc1cc(/C=C(\C#N)C(=O)NC2CC2)c(C)[nH]1	-145
CCOc1cc(/C=C2/NC(=O)N(CC(=O)OC)C2=O)ccc1O	-66
CCOc1ccccc1OCC(=O)N/N=C(\C)Cc1ccc(OC)cc1	n
Cc1ccnc(NC(=O)c2cccs2)c1	-118
CC1(C(=O)N2CCN(Cc3ccccc3Cl)CC2)CC1(Cl)Cl (configuration not stated)	-70.6
COc1ccc2oc(=N)c(C(=O)Nc3cccc(C)c3C)cc2c1	-158
COC(=O)C1C(=O)C=C(Nc2ccc(F)cc2F)CC1c1ccccc1 (configuration not stated)	-114
O=C(Nc1ccc2ccccc2c1)c1onc2c1CCCC2	-71
COC(=O)c1c(C)[nH]c(C(=O)OCc2ccc(F)cc2)c1C	-189.4
COc1ccccc1-c1ccc(SCc2ccccc2F)nn1	-74
COc1ccc(N=C(N)SCc2ccccn2)cc1	-79
Cc1ccc(C(=O)NCc2ccccn2)c(Cl)c1	-92
Cc1ccc(-c2nc3ccccn3c2C=O)cc1	-108
CSc1ccccc1NC(=O)COc1ccccc1Cl	-65
CCCOC(=O)c1ccc(NC(=O)c2cnccn2)cc1	-104
SMILES	aSyn 5UTR act
COc1cccc(NC(=O)CN(C)C(=O)C2CCN(C(=O)c3ccccc3C)CC2)c1	-96.8
Cc1ccc(C(=O)Nc2cc(Cl)ccc2OC(=O)c2ccc(C)cc2)cc1	-227
CC1(C)C(=O)Nc2ccccc2N1C(=O)Cn1ncc(Cl)c(Cl)c1=O	-167.1
Cc1ccc(C2(C)NC(=O)N(CC(=O)Nc3nc(-c4ccccn4)cs3)C2=O)cc1 (configuration not stated)	n
CCOC(=O)c1[nH]c2ccc(C)cc2c1N	-233.7
Cc1cc(SCC(=O)N/N=C/c2ccc(O)cc2O)nc2ccccc12	n
Cc1cccc(NC(=O)c2cc3cc([N+](=O)[O-])ccc3s2)n1	-85
COc1ccc(OCc2cc(C(=O)N(C)Cc3nnc(C)o3)no2)c(Cl)c1	-121
O=C(CN1CCCC1)Nc1nc(-c2ccc3c(c2)CCN3C(=O)c2ccccc2F)cs1	-123.5
Brc1ccc(OCc2nc3ccccc3[nH]2)cc1	-214
Cc1ccccc1OCC(=O)Nc1ccc(N2CCN(C)CC2)c(Cl)c1	-140.5
COc1cc2c(c(OC)c1OC)-c1ccc(OC)c(=O)cc1[C@@H](N(C)CC#CCO)CC2	n
